SRC1 inh: SRC1 coactivator transcriptional activity inhibitors, primary screen, cell-based, luminescence | AID 588354, 2011 | HEK293 GAL4-SRC1 luciferase reporter | 0.12% of 360,000 active | inhibition, % at 3.6 µM;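 active means inhibition above the campaign mean plus 3 SD, with each screening campaign given its own cutoff, cut at about 60% in these data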;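 further: 0% = DMSO treated cells and 100% = gossypol at 36 µM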
NCOA3 inh: SRC3 coactivator transcriptional activity inhibitors, primary screen, cell-based, luminescence; 0.17% of 360,000 active; Nuclear receptor coactivator 3 (Homo sapiens), Q9Y6Q9; HEK293 GAL4-SRC3 luciferase reporter; AID 588352, 2011; inhibition, % at 3.6 µM;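 active means inhibition above a per-campaign cutoff, the mean of all compounds plus 3 SD, cut at about 60% in these data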;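 further: 0% = DMSO-treated cells and 100% = gossypol-treated cells at 36 µM; higher means less SRC3-driven luciferase light from the GAL4 reporter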
LGR2 inh: inhibitors of bursicon-induced LGR2 CRE-luciferase signal, primary screen, cell-based, HEK293, CRE-luciferase reporter, bursicon stimulation. Drosophila bursicon receptor LGR2 (rickets). bursicon-stimulated, 4 h. inhibition, % at 9.99 µM. 0.35% of 380,000 active. AID 720647, 2013;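 active means drop in luminescence signal, shown as inhibition above about 50% in the replicate tests, limit read from the data, passing the limit was not always enough; inconclusive means probably only some replicates passing the limit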;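 further: agonist challenge used bursicon conditioned medium at about half maximal strength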
LRH-1 inv ag: LRH-1 (NR5A2) inverse agonists, primary screen, cell-based, luminescence, HEK293T, StAR-luciferase reporter; Nuclear receptor subfamily 5 group A member 2 (Homo sapiens), O00482; LRH-1 transfected, 24 h; inhibition, % at 3.6 µM; 0.13% of 360,000 active; AID 602396, 2012;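 active means inhibition above the mean inhibition of all tested compounds plus 3 SD, cut at about 73% in these data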;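 further: 0% = DMSO wells and 100% = reporter-only cells lacking LRH-1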
NCOA2 inhibitor: inhibition of GAL4-SRC2 driven luciferase reporter, primary screen, SRC2 inhibitor project, cell-based, luminescence. inhibition, % at 9 µM. HEK293 GAL4-SRC2 luciferase reporter. 0.17% of 370,000 active. Nuclear receptor coactivator 2 (Homo sapiens), Q15596;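 active means inhibition above the mean inhibition of all tested compounds plus 3 SD, set per campaign, cut at about 52% in these data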;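 further: 0% = DMSO treated cells and 100% = cells given Gossypol at 36 µM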
Active calls of the source: *; i = inactive; ? = inconclusive; · = no result given; ! = not confirmed by another sample. Sampled rows, rich in hits. Any-hit rate of the full collection: about 0.45%.

SMILES	SRC1 inh	NCOA3 inh	LGR2 inh	LRH-1 inv ag	NCOA2 inhibitor
C(=Cc1c[nH]c2ccccc12)c1ccc2ccccc2n1	-82	-67	89*	-79	-19
Cc1c(/N=C(\[O-])Nc2ccc(Br)cc2)sn[n+]1C	-138	-79	82*	-160	-36
C[N+]1(CC2COC3(CCCCC3)O2)CCCC1 (stereo unspecified)	-1	9	·	1	97*
COc1ccc2c3c([nH]c2c1)[C@@H](CO)NCC31CN(Cc2ccccc2F)C1	·	·	-4	·	·
Cc1ccc(NC(=O)Nc2ccc3c(c2)nc(C)n3C)cc1	-95	-68	-69	-140	-24
CC(=NNC(=S)Nc1cccc(Cl)c1)c1ccccn1	58	67*	-107	46	30
COc1cc(SC)ccc1C(=O)Nc1nc2ccccc2[nH]1	93*	92*	105*	93*	95*
O=C(CN1C(=O)c2ccccc2S1(=O)=O)c1ccc(OC(F)F)cc1	36	12	·	31	·
O=C(NC(=S)Nc1ccc(CN2CCOCC2)cc1)c1ccc(-c2cccc(Cl)c2)o1	4	9	67*	15	-1
COc1ccc2c3c([nH]c2c1)[C@H](CO)N(Cc1ccccc1)CC31CN(S(=O)(=O)c2ccc(C)cc2)C1	·	·	-4	·	·
O=C(O)C1CC=CCC1C(=O)Nc1ccc(F)c(F)c1 (stereo unspecified)	2	2	·	-24	-5
CCOC(=O)c1cn2nc(N3CCCC3)ccc2n1	-93	-77	68*	-116	-5
COc1ccc2c3c([nH]c2c1)[C@@H](CO)N(Cc1nccs1)CC31CN(C(=O)C2CCOCC2)C1	·	·	-4	·	·
O=c1c(Cl)c(Cl)cnn1Cc1nnc(-c2ccccc2Br)o1	-30	-13	103*	-16	-62
Nc1ccn(C2OC(CO)C(O)C2O)c(=O)n1 (stereo unspecified)	43	29	·	2	-7
CC1=C(C(=O)OCc2ccc3c(c2)OCO3)C(c2ccc(O)c([N+](=O)[O-])c2)NC(=O)N1 (stereo unspecified)	52	58	-2	-1	56*
CC1OC(CC(=O)O)CC2=C1C(=O)c1c(O)cccc1C2=O (stereo unspecified)	70*	93*	99*	97*	96*
CCOc1ccc(-n2c(-c3ccc(Br)cc3)c[n+]3c2CCCCC3)cc1	11	42	-6	54	16
COc1ccc(C(=O)Nc2ccc(C)cn2)c(OC)c1	-8	38	·	-31	56*
COc1ccc2sc(N(CCCN(C)C)C(=O)c3nc4ccccc4s3)nc2c1	-29	-36	-15	-10	-19
COc1ccc(-c2noc(CCCC(=O)NC3CCCC3)n2)cc1	20	15	1	45	53*
Clc1ccc(CSc2nnc(-c3ccc4c(c3)OCO4)o2)cc1	-8	-18	12	3	-2
CCn1c(C)nc2cc(-c3nc4n(n3)Cc3ccccc3-4)ccc21	91*	86*	·	95*	·
COc1cccc(/C=N/NC(=O)c2c(C)nc3ccc(Cl)cn23)c1O	47	78*	14	90*	15
CC1C/C(=C\c2cccnc2)C(=O)/C(=C/c2cccnc2)C1 (stereo unspecified)	-199	11	85*	56	80*
SMILES	SRC1 inh	NCOA3 inh	LGR2 inh	LRH-1 inv ag	NCOA2 inhibitor
Cc1ccccc1-c1ccc(C2[C@@H]3CN(C(=O)Cc4ccncc4)C[C@H]2N3)cc1 (stereo partly specified)	·	·	-6	·	·
CCCCCCCCCCCCCCCC[n+]1ccccc1	9	36	61*!	48	9
S=C(NCc1ccccn1)Nc1cccc(Cl)c1	-13	-16	-39	-17	-38
Cc1nn(C)c(C)c1/C=N/NC(=O)C(C)(C)Oc1ccc(Cl)cc1	12	18	-17	4	·
C=CCN=C1NN=C(c2cc(C)n(CCOC)c2C)CS1	13	28	?	-7	70*
COc1ccc(C=C(C(=O)c2ccccc2)C(=O)c2ccccc2)cc1	-109	-73	-65	-91	-14
CS(=O)(=O)N1CC2(C1)[C@@H](c1ccccc1)[C@@H](CO)N2CCC(F)(F)F	·	·	-14	·	·
Cc1ccnc(Nc2nc(-c3sc(C)nc3C)cs2)c1	-33	-16	78*	-79	19
O=C(O)c1ccccc1C(=O)Nc1ccccc1	-17	-7	·	4	-2
CCC(=O)N1[C@@H]2c3cccc(=O)n3C[C@@H]2[C@@H](CO)[C@@H]1C(=O)NC1CCCC1	·	·	-6	·	·
CCCS(=O)(=O)c1cnc(C2COc3ccccc3O2)nc1N (stereo unspecified)	54	60	95*	59	69*
Cc1ccc(-c2nnn(CC(=O)N(Cc3cccs3)C(C(=O)NCC3CCCO3)c3ccco3)n2)o1 (stereo unspecified)	-1	12	6	16	17
C/C(CC(=O)NC1C2CC3CC(C2)CC1C3)=N\NC(=O)Cc1cccs1 (stereo unspecified)	-24	-9	1	-10	98*
CCOc1cc2c(cc1OCC)C(c1ccc(OC)cc1)N(c1ccccc1)C(=O)C2 (stereo unspecified)	-28	-33	-8	76*	-21
Oc1ccc(/C=C/c2ccc3ccccc3n2)cc1	-75	-62	96*	-153	21
CN(C)CCN1C(=O)c2cccc3cc([N+](=O)[O-])cc(c23)C1=O	31	-30	·	82*	i
O=[N+]([O-])c1ccc(/C=C/c2ccc3ccccc3n2)cc1	-103	-86	54*	-80	-84
N#Cc1cccc(-c2ccc(C3[C@@H]4CN(C(=O)C5CC5)C[C@H]3N4)cc2)c1 (stereo partly specified)	·	·	89*!	·	·
COc1ccc2c3c(n(C)c2c1)[C@H](CO)NCC31CN(C(=O)Nc2ccc(F)cc2F)C1	·	·	-3	·	·
COc1cccc(-c2ccc3c(c2)[C@H]2[C@H](CCN2C(=O)NC2CCCCC2)[C@@H](CO)N3C)c1	·	·	49	·	·
CN1C(=O)c2cc(NC(=O)C3CCCC3)ccc2OC[C@@H]2O[C@H](CC(=O)NCc3ccccc3F)CC[C@@H]21	·	·	-20	·	·
COc1ccc(N=C(NN)c2ccc3ccccc3n2)cc1	54	46	·	77*	63*
CC(=O)N(/N=C1\Sc2ccccc2C1=O)c1ccccc1C	-101	-66	·	-118	-72
Nc1ccc(-c2cnc(N)c(C(=O)c3cccnc3)n2)cn1	69*	70*	·	52	·
COC1C(CO)OC(n2c3c(Cl)cccc3c3c4c(c5c6cccc(Cl)c6[nH]c5c32)C(=O)NC4=O)C(O)C1O (stereo unspecified)	70*	64*	60*	29	-23
COc1ccc2c3c([nH]c2c1)[C@@H](CO)N(C(=O)c1cnccn1)CC31CN(C(=O)c2cnccn2)C1	·	·	5	·	·
